The full ranking holds about 2,000 compounds; the median of “B-score” is about -0.0024, and the highest 2% start at about 4. Shown is part of a subset that was picked to be rich in the highest values.
system: Balamuthia mandrillaris (ATCC PRA-291) trophozoites, axenic culture; test: primary screen, b score; details: 20 µM
Summary of the method: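 Trophozoites (3,000/well) in axenic medium exposed to library drugs at 20 µM in 0.2% DMSO for 72 h; viability by CellTiter Glo luminescence at 2, 4 and 8 h. Controls: vehicle and freeze-thaw amoeba lysate; B-score corrects row, column and edge effects.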

How did the B-score turn out when Cc1cc(C(C)(C)C)c(O)c(C(C)(C)C)c1 was run?
The B-score was -0.212.

Nc1nc(=O)n([C@@H]2CS[C@H](CO)O2)cc1F was tested. Which B-score did it give?
Its B-score is -0.911.

CNC(=O)c1c(I)c(NC(C)=O)c(I)c(C(=O)O)c1I was tested. Which B-score did it give?
Its B-score is 0.108.

Which B-score does the source give for CO[C@H](C(=O)[C@@H](O)[C@@H](C)O)[C@@H]1Cc2cc3cc(O[C@H]4C[C@@H](O[C@H]5C[C@@H](O)[C@H](O)[C@@H](C)O5)[C@H](O)[C@@H](C)O4)c(C)c(O)c3c(O)c2C(=O)[C@H]1O[C@H]1C[C@@H](O[C@H]2C[C@@H](O[C@H]3C[C@](C)(O)[C@H](O)[C@@H](C)O3)[C@@H](O)[C@@H](C)O2)[C@H](O)[C@@H](C)O1 here?
Its B-score is 8.18.

With CC(=O)O[C@@]12CO[C@@H]1C[C@H](O)[C@@]1(C)C(=O)[C@H](O)C3=C(C)[C@@H](OC(=O)[C@H](O)[C@@H](NC(=O)OC(C)(C)C)c4ccccc4)C[C@@](O)([C@@H](OC(=O)c4ccccc4)C12)C3(C)C (some centres unmarked) as the compound, how does the B-score read?
The B-score was -2.24.

Which B-score does the source give for CCN1CCCC(OC(=O)C(c2ccccc2)c2ccccc2)C1 (centres unmarked) here?
Its B-score is 0.874.

CC(C)(C)c1ccc(C(O)CCCN2CCC(C(O)(c3ccccc3)c3ccccc3)CC2)cc1 (centres unmarked) was tested. Which B-score did it give?
Its B-score is -2.26.

For Oc1ccnc(O)n1, which B-score is on record?
The B-score was 1.41.

For CC(C)c1c(C(=O)Nc2ccccc2)c(-c2ccccc2)c(-c2ccc(F)cc2)n1CC[C@@H](O)C[C@@H](O)CC(=O)O, which B-score is on record?
Its B-score is 6.68.

For CC(C)n1c(/C=C/[C@@H](O)C[C@@H](O)CC(=O)O)c(-c2ccc(F)cc2)c2ccccc21 [255968-L2], which B-score is on record?
The B-score was 3.74.

With CC(C)n1c(/C=C/[C@@H](O)C[C@@H](O)CC(=O)O)c(-c2ccc(F)cc2)c2ccccc21 [255968-L3] as the compound, how does the B-score read?
The B-score was -0.277.

How did the B-score turn out when CCC(=O)O[C@]1(C(=O)CCl)[C@@H](C)C[C@H]2[C@@H]3CCC4=CC(=O)C=C[C@]4(C)[C@@]3(F)[C@@H](O)C[C@@]21C [285821-L1] was run?
The B-score was -1.34.

Which B-score does the source give for Cc1ccccc1N1CCN(CCc2nnc3n2CCCC3)CC1 here?
Its B-score is 2.29.

With COC(=O)N/N=C/c1c[n+]([O-])c2ccccc2[n+]1[O-] as the compound, how does the B-score read?
Its B-score is 2.88.

With O=C1CCc2ccc(OCCCCN3CCN(c4cccc(Cl)c4Cl)CC3)cc2N1 [756864-L1] as the compound, how does the B-score read?
The B-score was 1.99.

Which B-score does the source give for CCOC(=O)/C=C(C)/C=C/C=C(C)/C=C/c1c(C)cc(OC)c(C)c1C here?
The B-score was -0.469.

Which B-score does the source give for CCCCCCCCCCCCCCCC[N+](C)(C)C here?
Its B-score is 10.

How did the B-score turn out when C[N+](C)(C)CCCCCCCCCC[N+](C)(C)C was run?
Its B-score is 0.626.

Which B-score does the source give for C[N+](C)(C)CCCCCC[N+](C)(C)C here?
The B-score was -0.576.

For CC1(C)NC(=O)N(c2ccc([N+](=O)[O-])c(C(F)(F)F)c2)C1=O [131481-L4], which B-score is on record?
Its B-score is 0.0858.
